Test results reported in PubChem BioAssay (NCATS).
Results filed as inconclusive are left out. Activity calls are given as the source filed them. Calls follow the shape of the dose curve; as a rule, active = well fitted curve in the direction sought with a large enough effect; inconclusive = small, poorly fitted or top-dose-only effect, or another doubt; inactive = no such curve, though single readings can be large; an effect the other way counts as inactive or inconclusive.

What was measured:
CRL-7250 = normal cell line; experiment: Cytotoxic Profiling of Annotated Libraries Using Quantitative High-Throughput Screening (AID 1296008); conditions: Five cell lines viability, CellTiter-Glo ATP luminescence, 48-72 h; max response: active compounds read low; also: nearly all actives have a fitted effect of over 60% in size; as to max response: % is scaled to controls: 0 for no effect and ±100 for the full control effect
Procedure, shortened: (§1)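 Cells exposed to compounds for 48 or 72 hr at 37 degrees Celsius. Viability read as ATP-coupled luminescence with CellTiter-Glo after 10 min at room temperature.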

HEK293 = experiment: as above; conditions: Five cell lines viability, CellTiter-Glo ATP luminescence, 48-72 h; max response: active compounds read low
Procedure, shortened: as §1

HaCat [1] = experiment: as above; conditions: Five cell lines viability, CellTiter-Glo ATP luminescence, 48-72 h; max response: active compounds read low
Procedure, shortened: as §1

KB-3-1 = experiment: as above; conditions: Five cell lines viability, CellTiter-Glo ATP luminescence, 48-72 h; max response: active compounds read low
Procedure, shortened: as §1

NIH3T3 [2] = experiment: as above; conditions: Five cell lines viability, CellTiter-Glo ATP luminescence, 48-72 h; max response: active compounds read low
Procedure, shortened: as §1

HACAT [3] = experiment: qHTS assay to identify novel small-molecules to repurpose for Merkel cell carcinoma treatment (AID 1296009); conditions: MCC and control cell lines, CellTiter-Glo viability, 72 h; at 44.8 µM (top of the series) unless noted; also: nearly all actives have a fitted effect of over 60% in size
Procedure, shortened: (§2)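 Dose-response viability screen; 72 hr exposure at 37 degree celsius; CellTiter-Glo added, 10 min room temperature, luminescence read; RLUs scaled between no-cell and DMSO wells.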

NIH3T3 [4] = experiment: as above; conditions: MCC and control cell lines, CellTiter-Glo viability, 72 h; at 44.8 µM (top of the series) unless noted
Procedure, shortened: as §2

C33A = experiment: Primary qHTS to identify gynecologic anti-cancer compounds using libraries of approved drugs and bioactive compounds (AID 1345084); conditions: Gynecologic cancer cell panel viability, ATPlite luminescence, 48 h; series mostly up to 57.5 µM; also: % is scaled to controls: 0 for no effect and ±100 for the full control effect; nearly all actives have a fitted effect of over 55% in size
Procedure, shortened: (§3)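 Cells, 1,000 per well, were allowed to settle for 16 h at 37 C before compound addition. Five concentrations were tested for 48 h, and viability was read by ATPlite luminescence after 15 min at room temperature.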

CAOV3 = experiment: as above; conditions: Gynecologic cancer cell panel viability, ATPlite luminescence, 48 h; series mostly up to 57.5 µM
Procedure, shortened: as §3

CASKI = experiment: as above; conditions: Gynecologic cancer cell panel viability, ATPlite luminescence, 48 h; series mostly up to 57.5 µM
Procedure, shortened: as §3

Es-2 = experiment: as above; conditions: Gynecologic cancer cell panel viability, ATPlite luminescence, 48 h; series mostly up to 57.5 µM
Procedure, shortened: as §3

HeLa = experiment: as above; conditions: Gynecologic cancer cell panel viability, ATPlite luminescence, 48 h; series mostly up to 57.5 µM
Procedure, shortened: as §3

Hek293T = experiment: as above; conditions: Gynecologic cancer cell panel viability, ATPlite luminescence, 48 h, control line for the selectivity index; series mostly up to 57.5 µM
Procedure, shortened: as §3

JEG-3 = experiment: as above; conditions: Gynecologic cancer cell panel viability, ATPlite luminescence, 48 h; series mostly up to 57.5 µM
Procedure, shortened: as §3

COc1ccc(CC(=O)NCc2ccccc2-c2ccccc2C(=O)NCCc2cccnc2)cc1
inactive: max response (CRL-7250) -3.16% | max response (HEK293) -0.81% | outcome (HaCat [1]) | max response (KB-3-1) -4.64% | outcome (NIH3T3 [2]) | outcome (HACAT [3]) | outcome (NIH3T3 [4]) | Potency (C33A) | Potency (CAOV3) | outcome (CASKI) | Potency (Es-2) | Potency (HeLa) | Potency (Hek293T) | Potency (JEG-3)

Nc1ncnc2c1ncn2[C@H]1O[C@@H](C(=O)N2CCN(CC(=O)Nc3cccc4c3CNC4=O)CC2)[C@H](O)[C@@H]1O
inactive: outcome (CRL-7250) | max response (HEK293) 1.78% | outcome (HaCat [1]) | outcome (KB-3-1) | outcome (NIH3T3 [2]) | outcome (HACAT [3]) | outcome (NIH3T3 [4]) | Potency (C33A) | Potency (CAOV3) | outcome (CASKI) | Potency (Es-2) | Potency (HeLa) | Potency (Hek293T) | Potency (JEG-3)

CC1(C)CC[C@]2(C(=O)O[C@@H]3O[C@H](CO)[C@@H](O)[C@H](O)[C@H]3O)CC[C@]3(C)C(=CCC4[C@@]5(C)CC[C@H](O[C@H]6O[C@H](CO)[C@@H](O)[C@H](O[C@@H]7O[C@H](CO)[C@@H](O)[C@H](O)[C@H]7O)[C@H]6O)C(C)(C)C5CC[C@]43C)[C@@H]2C1 (stereo partly drawn)
inactive: max response (CRL-7250) -1.95% | max response (HEK293) -4.45% | outcome (HaCat [1]) | max response (KB-3-1) 4.79% | outcome (NIH3T3 [2]) | outcome (HACAT [3]) inactive [at 9.27 µM] | outcome (NIH3T3 [4]) inactive [at 9.27 µM] | activity change, negative = cytotoxicity (C33A) 0.319% [at 11.6 µM] | activity change, negative = cytotoxicity (CAOV3) 1.94% [at 11.6 µM] | activity change, negative = cytotoxicity (CASKI) -7.8% [at 11.6 µM] | activity change, negative = cytotoxicity (Es-2) -1.42% [at 11.6 µM] | activity change, negative = cytotoxicity (HeLa) 11.5% [at 11.6 µM] | activity change, negative = cytotoxicity (Hek293T) 5.32% [at 11.6 µM] | activity change, negative = cytotoxicity (JEG-3) -9.09% [at 11.6 µM]

CC(C)C1(O)C=C2C(=O)CC3C(C)(C(=O)O)CCCC3(C)C2CC1 (stereo not drawn)
inactive: max response (CRL-7250) 3.97% | max response (HEK293) 0.541% | outcome (HaCat [1]) | max response (KB-3-1) -0.238% | outcome (NIH3T3 [2]) | outcome (HACAT [3]) | outcome (NIH3T3 [4]) | Potency (C33A) | Potency (CAOV3) | outcome (CASKI) | Potency (Es-2) | Potency (HeLa) | Potency (Hek293T) | Potency (JEG-3)

CC(=O)O[C@@H](C[C@@H]1C=C(C)C(=O)O1)[C@H](C)[C@H]1CCC2[C@@]3(C)CC[C@H](O[C@@H]4O[C@H](CO)[C@@H](O)[C@H](O)[C@H]4O[C@@H]4O[C@@H](C)[C@H](O)[C@@H](O)[C@H]4O)C(C)(C)C3CC[C@@]2(C)[C@@]12COC(=O)C2 (stereo partly drawn)
inactive: outcome (CRL-7250) | max response (HEK293) -15.8% | outcome (HaCat [1]) | max response (KB-3-1) 1.23% | outcome (NIH3T3 [2]) | outcome (HACAT [3]) inactive [at 9.27 µM] | outcome (NIH3T3 [4]) inactive [at 9.27 µM] | activity change, negative = cytotoxicity (C33A) 13.5% [at 11.6 µM] | activity change, negative = cytotoxicity (CAOV3) 4.91% [at 11.6 µM] | activity change, negative = cytotoxicity (CASKI) 4.88% [at 11.6 µM] | activity change, negative = cytotoxicity (Es-2) 8.74% [at 11.6 µM] | activity change, negative = cytotoxicity (HeLa) 5.41% [at 11.6 µM] | activity change, negative = cytotoxicity (Hek293T) 15.9% [at 11.6 µM] | activity change, negative = cytotoxicity (JEG-3) -9.52% [at 11.6 µM]

C[C@H]1CC[C@@]2(OC1)O[C@H]1CC3C4CC[C@H]5C[C@@H](O[C@@H]6O[C@H](CO)[C@H](O[C@@H]7O[C@H](CO)[C@@H](O)[C@H](O[C@@H]8OC[C@@H](O)[C@H](O)[C@H]8O)[C@H]7O[C@@H]7O[C@H](CO)[C@@H](O)[C@H](O)[C@H]7O)[C@H](O)[C@H]6O)[C@H](O)C[C@]5(C)C4=CC(=O)[C@]3(C)[C@H]1[C@@H]2C (stereo partly drawn)
inactive: max response (CRL-7250) -0.886% | max response (HEK293) 3.61% | outcome (HaCat [1]) | outcome (KB-3-1) | outcome (NIH3T3 [2]) | outcome (HACAT [3]) inactive [at 9.27 µM] | outcome (NIH3T3 [4]) inactive [at 9.27 µM] | activity change, negative = cytotoxicity (C33A) 4.61% [at 11.6 µM] | activity change, negative = cytotoxicity (CAOV3) 5.57% [at 11.6 µM] | activity change, negative = cytotoxicity (CASKI) -2.7% [at 11.6 µM] | activity change, negative = cytotoxicity (Es-2) -0.121% [at 11.6 µM] | activity change, negative = cytotoxicity (HeLa) 9.97% [at 11.6 µM] | activity change, negative = cytotoxicity (Hek293T) 0.949% [at 11.6 µM] | activity change, negative = cytotoxicity (JEG-3) -0.32% [at 11.6 µM]

CC1CCC2(NC1)OC1C(O)C3C4CCC5CC(O[C@@H]6O[C@H](CO)[C@@H](O)[C@H](O)[C@H]6O[C@@H]6O[C@@H](C)[C@H](O)[C@@H](O)[C@H]6O)CCC5(C)C4CCC3(C)C1C2C (stereo partly drawn)
inactive: max response (CRL-7250) -4.87% | max response (HEK293) 2.08% | outcome (HaCat [1]) | max response (KB-3-1) -0.386% | outcome (NIH3T3 [2]) | outcome (HACAT [3]) inactive [at 17.4 µM] | outcome (NIH3T3 [4]) inactive [at 17.4 µM] | Potency (C33A) | Potency (CAOV3) | outcome (CASKI) | Potency (Es-2) | Potency (HeLa) | Potency (Hek293T) | Potency (JEG-3)
